Test results reported in PubChem BioAssay (Tox21).
Results filed as inconclusive are left out. The source made the active and inactive calls. Unless noted, calls follow the shape of the dose curve; as a rule, active = well fitted curve in the direction sought with a large enough effect in the repeat runs; inconclusive = weak or mixed curves; inactive = no such curve, though single readings can be large; an effect the other way counts as inactive or inconclusive. Where a SMILES comes first, the peptide text is derived from it. [ ]: non-standard residue; d: D form. pGlu = O=C1CC[C@@H](C(=O)O)N1

How the values were obtained:
[1] = molecular target: Peroxisome proliferator-activated receptor gamma (Homo sapiens) (UniProt P37231); test: qHTS assay to identify small molecule antagonists of the peroxisome proliferator-activated receptor gamma (PPARg) signaling pathway (AID 743191; calls by dose curve; also: nearly all actives have a fitted effect of over 30% in size; also: potency is read from the fitted curve at half-maximal effect)
How it was run: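 Beta-lactamase reporter under UAS control in HEK293H PPARg-bla cells; compound treatment 17 h at 37C. Read-out: fluorescence intensity after 1 h room-temperature incubation with LiveBLAzer B/G FRET substrate.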

[2] = qHTS assay to identify small molecule antagonists of the peroxisome proliferator-activated receptor gamma (PPARg) signaling pathway - cell viability counter screen (AID 743194); also: nearly all actives have a fitted effect of over 55% in size
How it was run: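 Viability was measured as CellTiter-Glo luminescence in GeneBLAzer PPARg UAS-bla HEK293H cells. These cells had been exposed 17 h at 37 C to compounds together with rosiglitazone at 50 nM final, with the beta-lactamase readout taken in the same wells.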

[3] = qHTS assay for small molecule agonists of the antioxidant response element (ARE) signaling pathway - cell viability counter screen (AID 743203; calls by dose curve; also: nearly all actives have a fitted effect of over 55% in size)
How it was run: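 Parallel cytotoxicity read-out for the ARE-bla screen: HepG2 reporter cells, 16 hrs with compounds, then CellTiter-Glo luminescence.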

[4] = qHTS assay for small molecule activators of the heat shock response signaling pathway - cell viability counter screen (AID 743209); also: nearly all actives have a fitted effect of over 50% in size
How it was run: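 To flag cytotoxic compounds, HSE-bla HeLa cells plated at 1500 cells/well were dosed for 5 h at 37 C, followed by the reporter FRET read and then CellTiter-Glo, with luminescence recorded 30 min after reagent addition.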

[5] = qHTS assay for small molecule activators of the heat shock response signaling pathway (AID 743210; active = well fitted activation curve with a large enough effect in the signal ratio in the repeat runs, with a control signal flat, not every such curve was filed as active; the % refers to the signal ratio;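 also: HeLa cells with beta-lactamase reporter driven by heat shock elements; series mostly up to about 63 µM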)
How it was run: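 Fluorescence from a cleaved B/G FRET substrate (2.5 h, room temp) reports HSE-driven beta-lactamase in HeLa cells treated 5 h at 37 C with DMSO-dissolved compounds.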

[6] = qHTS assay to identify small molecule antagonists of the thyroid receptor (TR) signaling pathway (AID 743065); also: nearly all actives have a fitted effect of over 55% in size; also: potency is read from the fitted curve at half-maximal effect
How it was run: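 Antagonism measured as loss of luciferase signal in GH3 cells stably carrying a TRE-luciferase reporter, co-treated with compound and T3 (1 nM final) for 23.5 h at 37 C. Viability was read in the same well by CellTiter-Fluor.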

[7] = test system: thyroid hormone receptor (rat, GH3 cells); test: qHTS assay to identify small molecule agonists of the thyroid receptor (TR) signaling pathway (AID 743066; calls by dose curve)
[8] = qHTS assay to identify small molecule antagonists of the estrogen receptor alpha (ER-alpha) signaling pathway using the BG1 cell line - cell viability counter screen (AID 743081);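 also: compound given together with 17beta-estradiol as the ER stimulus; series mostly up to about 70 µM; nearly all actives have a fitted effect of over 45% in size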
Aromatase (Homo sapiens) = Aromatase (Homo sapiens) (UniProt P11511); test: qHTS assay to identify aromatase inhibitors (AID 743083); also: series mostly up to about 70 µM; nearly all actives have a fitted effect of over 55% in size
[9] = qHTS assay to identify aromatase inhibitors - cell viability counter screen (AID 743084)
[10] = molecular target: Aryl hydrocarbon receptor (Homo sapiens) (UniProt P35869); test: qHTS assay to identify small molecule that activate the aryl hydrocarbon receptor (AhR) signaling pathway (AID 743085); also: nearly all actives have a fitted effect of over 15% in size; also: potency is read from the fitted curve at half-maximal effect;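 as to activation: HG2L7.5c1 human HepG2 liver cells with stably integrated DRE-driven firefly reporter; series mostly up to about 70 µM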
How it was run: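 Luminescence (ONE-Glo) from a dioxin-responsive-element luciferase reporter in HG2L7.5c1 HepG2 cells after 24 hr compound exposure at 37C; viability measured by CellTiter-Fluor fluorescence beforehand.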

[11] = qHTS assay to identify small molecule that activate the aryl hydrocarbon receptor (AhR) signaling pathway - cell viability counter screen (AID 743086);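 also: HepG2 liver cells carrying the AhR DRE luciferase reporter; series mostly up to about 70 µM; nearly all actives have a fitted effect of over 45% in size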
How it was run: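 Cytotoxicity counter screen: CellTiter-Fluor signal (30 min, 37 C) in 4000 HepG2 cells/well carrying the DRE-luciferase reporter, following 24 h compound exposure at 37 C.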

[12] = molecular target: Peroxisome proliferator-activated receptor gamma (Homo sapiens) (UniProt P37231); test: qHTS assay to identify small molecule agonists of the peroxisome proliferator-activated receptor gamma (PPARg) signaling pathway (AID 743094; active = well fitted activation curve with a large enough effect in the signal ratio in the repeat runs, not every such curve was filed as active; the % refers to the signal ratio; also: potency is read from the fitted curve at half-maximal effect)
How it was run: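 Fluorescence-based beta-lactamase readout in HEK293H PPARg UAS-bla cells after 17 h compound exposure (37C) and 1 h B/G FRET substrate incubation at room temperature.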

[13] = qHTS assay to identify small molecule antagonists of the estrogen receptor alpha (ER-alpha) signaling pathway - cell viability counter screen (AID 743074; calls by dose curve; also: nearly all actives have a fitted effect of over 45% in size)
[14] = qHTS assay for small molecule agonists of the antioxidant response element (ARE) signaling pathway (AID 743202; active = well fitted activation curve with a large enough effect in the signal ratio in the repeat runs, not every such curve was filed as active; the % refers to the signal ratio)
How it was run: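 Beta-lactamase reporter activity, read as fluorescence intensity, reflects ARE/Nrf2 pathway induction in HepG2 cells after 16 h compound exposure at 37 C; substrate loading was 2 h at room temperature.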

[15] = molecular target: Estrogen receptor (Homo sapiens) (UniProt P03372); test: qHTS assay to identify small molecule antagonists of the estrogen receptor alpha (ER-alpha) signaling pathway (AID 743069; active = well fitted curve in the direction sought with a large enough effect in the signal ratio in the repeat runs, not every such curve was filed as active; the % refers to the signal ratio)
How it was run: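 Fluorescence intensity from a beta-lactamase FRET substrate served as the read-out. Cells: HEK293 with stably integrated ER-alpha-UAS-bla reporter. Agonist 17beta-estradiol was co-added with compounds; incubation 18 hr at 37C, substrate 2 hr at room temperature.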

[16] = molecular target: Estrogen receptor (Homo sapiens) (UniProt P03372); test: qHTS assay to identify small molecule agonists of the estrogen receptor alpha (ER-alpha) signaling pathway (AID 743075; calls by dose curve; also: potency is read from the fitted curve at half-maximal effect)
[17] = molecular target: Estrogen receptor (Homo sapiens) (UniProt P03372); test: qHTS assay to identify small molecule agonists of the estrogen receptor alpha (ER-alpha) signaling pathway using the BG1 cell line (AID 743079); also: nearly all actives have a fitted effect of over 20% in size; also: potency is read from the fitted curve at half-maximal effect
[18] = qHTS assay to identify small molecule antagonists of the estrogen receptor alpha (ER-alpha) signaling pathway using the BG1 cell line (AID 743080; calls by dose curve;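 also: BG1 cells stimulated with 17beta-estradiol alongside compound; series mostly up to about 70 µM; nearly all actives have a fitted effect of over 25% in size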)
How it was run: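 Endogenous full-length ER-alpha in BG1-Luc-4E2 cells drives a stably integrated 4×ERE luciferase gene; compounds were tested against 17beta-estradiol over 21.5 h, with luminescence and multiplexed viability fluorescence recorded.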

Measured: Potency

Sequence of Aromatase (Homo sapiens) (P11511 whole entry, looked up): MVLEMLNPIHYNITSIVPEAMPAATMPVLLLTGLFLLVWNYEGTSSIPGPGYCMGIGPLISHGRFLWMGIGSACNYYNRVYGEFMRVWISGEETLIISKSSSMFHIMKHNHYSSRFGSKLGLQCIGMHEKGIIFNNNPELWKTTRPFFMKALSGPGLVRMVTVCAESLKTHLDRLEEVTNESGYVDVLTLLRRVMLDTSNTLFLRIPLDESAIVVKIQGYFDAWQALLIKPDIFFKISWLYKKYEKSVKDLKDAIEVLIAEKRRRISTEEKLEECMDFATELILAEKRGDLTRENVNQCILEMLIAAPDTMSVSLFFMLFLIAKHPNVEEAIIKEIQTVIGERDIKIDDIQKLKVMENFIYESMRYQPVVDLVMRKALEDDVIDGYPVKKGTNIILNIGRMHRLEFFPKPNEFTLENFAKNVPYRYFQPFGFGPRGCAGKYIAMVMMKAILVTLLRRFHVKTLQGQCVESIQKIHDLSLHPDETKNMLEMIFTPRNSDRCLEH
Sequence of Aryl hydrocarbon receptor (Homo sapiens) (P35869 whole entry, looked up): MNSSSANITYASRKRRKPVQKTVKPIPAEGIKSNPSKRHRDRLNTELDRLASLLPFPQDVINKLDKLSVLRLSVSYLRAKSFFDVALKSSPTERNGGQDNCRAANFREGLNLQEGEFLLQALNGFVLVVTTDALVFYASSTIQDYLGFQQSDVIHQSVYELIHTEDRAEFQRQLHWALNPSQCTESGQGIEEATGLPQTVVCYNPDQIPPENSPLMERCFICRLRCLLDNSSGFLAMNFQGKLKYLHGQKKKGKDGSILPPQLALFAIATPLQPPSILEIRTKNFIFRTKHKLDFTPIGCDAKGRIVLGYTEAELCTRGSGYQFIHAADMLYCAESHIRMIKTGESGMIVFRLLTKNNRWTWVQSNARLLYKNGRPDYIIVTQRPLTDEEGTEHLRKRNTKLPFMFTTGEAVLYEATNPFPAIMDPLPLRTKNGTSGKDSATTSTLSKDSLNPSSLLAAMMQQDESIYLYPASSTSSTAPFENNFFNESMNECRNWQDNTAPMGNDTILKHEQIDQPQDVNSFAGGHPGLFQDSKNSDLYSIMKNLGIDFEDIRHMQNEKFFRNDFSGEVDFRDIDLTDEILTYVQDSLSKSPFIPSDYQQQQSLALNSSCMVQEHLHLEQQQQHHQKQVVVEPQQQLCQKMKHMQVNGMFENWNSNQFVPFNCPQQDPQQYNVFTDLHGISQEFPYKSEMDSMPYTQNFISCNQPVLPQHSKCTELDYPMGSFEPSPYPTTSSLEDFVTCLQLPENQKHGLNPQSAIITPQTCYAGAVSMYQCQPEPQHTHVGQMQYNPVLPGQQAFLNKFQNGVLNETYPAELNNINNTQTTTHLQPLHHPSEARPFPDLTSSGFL
Sequence of Peroxisome proliferator-activated receptor gamma (Homo sapiens) (P37231 whole entry, looked up): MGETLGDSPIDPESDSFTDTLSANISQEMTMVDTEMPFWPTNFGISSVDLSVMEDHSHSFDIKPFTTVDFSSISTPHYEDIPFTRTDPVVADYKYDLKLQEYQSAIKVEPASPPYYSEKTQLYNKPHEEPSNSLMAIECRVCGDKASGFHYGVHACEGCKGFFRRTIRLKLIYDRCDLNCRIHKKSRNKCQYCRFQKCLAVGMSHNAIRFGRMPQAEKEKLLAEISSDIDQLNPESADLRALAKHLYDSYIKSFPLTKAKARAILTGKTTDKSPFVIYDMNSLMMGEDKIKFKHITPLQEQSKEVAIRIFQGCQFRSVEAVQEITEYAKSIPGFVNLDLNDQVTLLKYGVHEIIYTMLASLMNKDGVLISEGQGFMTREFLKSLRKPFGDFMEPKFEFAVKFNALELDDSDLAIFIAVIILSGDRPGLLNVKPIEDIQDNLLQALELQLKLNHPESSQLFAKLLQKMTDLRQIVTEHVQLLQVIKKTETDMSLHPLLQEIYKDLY
Sequence of Estrogen receptor (Homo sapiens) (P03372 whole entry, looked up): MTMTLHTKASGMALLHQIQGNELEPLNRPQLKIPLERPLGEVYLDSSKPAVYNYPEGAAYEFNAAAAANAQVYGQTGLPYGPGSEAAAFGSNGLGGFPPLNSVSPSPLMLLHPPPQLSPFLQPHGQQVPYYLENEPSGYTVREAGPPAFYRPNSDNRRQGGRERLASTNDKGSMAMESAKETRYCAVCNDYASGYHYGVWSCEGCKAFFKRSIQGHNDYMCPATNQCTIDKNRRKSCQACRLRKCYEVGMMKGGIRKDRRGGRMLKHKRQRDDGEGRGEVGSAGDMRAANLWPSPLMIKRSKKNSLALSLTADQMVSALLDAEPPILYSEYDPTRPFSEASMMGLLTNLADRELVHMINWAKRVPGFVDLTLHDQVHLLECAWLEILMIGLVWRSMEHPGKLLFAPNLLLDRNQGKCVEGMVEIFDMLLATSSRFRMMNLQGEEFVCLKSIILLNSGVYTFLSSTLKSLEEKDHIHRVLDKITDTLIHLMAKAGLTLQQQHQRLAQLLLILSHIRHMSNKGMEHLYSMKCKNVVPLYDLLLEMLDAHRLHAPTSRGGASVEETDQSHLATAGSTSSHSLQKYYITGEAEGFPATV

Cc1coc2ccccc2c1=O
inactive: [1] | [2] | [3] | [4] | [5]

CCCC(=O)O[C@]1(C(=O)CC)CC[C@H]2[C@@H]3CCC4=CC(=O)CC[C@]4(C)[C@H]3[C@@H](O)C[C@@]21C
inactive: [2] | [3] | [4] | [5]

C=C(C)C(=O)OCC(O)CO (stereo unspecified)
inactive: [1] | [2] | [3] | [4] | [5]

C[C@@H]1CCC[C@H](C)N1
not listed: [2] | [13] | [14] | [15] | [16] | [17] | [18]
inactive: all other assays above

C[C@H]1[C@H](NC(=O)/C(=N/OC(C)(C)C(=O)O)c2csc(N)n2)C(=O)N1S(=O)(=O)O (stereo in doubt)
not listed: [1] | [6] | [7] | [12] | [15] | [16] | [17] | [18]
inactive: all other assays above

N[C@H](C(=O)O)[C@@H](O)c1ccc(O)c(O)c1
not listed: [6] | [14]
inactive: all other assays above

Cc1ccc(-c2ccccc2C#N)cc1
inactive: [1] | [3] | [4] | [5]

CCNC(=O)[C@@H]1CCCN1C(=O)[C@H](CCCN=C(N)N)NC(=O)[C@H](CC(C)C)NC(=O)CNC(=O)[C@H](Cc1ccc(O)cc1)NC(=O)[C@H](CO)NC(=O)[C@H](Cc1c[nH]c2ccccc12)NC(=O)[C@H](Cc1cnc[nH]1)NC(=O)[C@@H]1CCC(=O)N1 ([pGlu]HWSYGLRP-NHEt)
inactive: [1] | [14] | [3] | [4] | [5]

CN(C)C(=O)Oc1ccc[n+](C)c1
active: [17] 26.6 µM
not listed: [6] | [7]
inactive: all other assays above

CC1OC1C1CCC2(C)OC2C1 (stereo unspecified)
not listed: [2]
inactive: all other assays above

NC(=O)NC1N=C([O][Al])NC1=O (stereo unspecified)
inactive: [1] | [2] | [3]

Cc1ccnc(NS(=O)(=O)c2ccc(N)cc2)n1
not listed: [2] | [6] | [7] | [10]
inactive: all other assays above

Cc1onc(-c2c(Cl)cccc2Cl)c1C(=O)Cl
inactive: [2] | [14] | [3] | [4] | [5]

CC(C)COC(=O)c1ccc(N)cc1
active: [16] 26.8 µM [activator] | [17] 26.6 µM
not listed: [6] | [7] | [10] | [18]
inactive: all other assays above

CC(COc1ccccc1)NN (stereo unspecified)
not listed: [1] | [6] | [7] | [10] | [14]
inactive: all other assays above

O=C(c1ccccc1O)c1ccccc1O
active: [1] 43.2 µM
not listed: [2] | Aromatase (Homo sapiens) | [14] | [15] | [18]
inactive: all other assays above

CCN(Cc1ccccc1)c1ccccc1
not listed: [6] | [7]
inactive: all other assays above

Cc1nc(C2CCCCC2)c(-c2ccc(S(N)(=O)=O)c(F)c2)o1
inactive: [3] | [4] | [5]

CC(C)(C)C(=O)c1ccccc1
active: [17] 61.1 µM
not listed: [1] | [2] | [12] | [14] | [16] | [18]
inactive: all other assays above

CNCC(O)c1ccc(O)c(O)c1 (stereo unspecified)
inactive: [1] | [2] | [14] | [3] | [4] | [5]

O=[N+]([O-])c1cncn1CCN1CCOCC1
inactive: [1] | [2] | [14] | [3] | [4] | [5]

CCOc1c(N2CCOCC2)cnn(C)c1=O
inactive: [2] | [14] | [3] | [4] | [5]

O=C(O)CCCC[P+](c1ccccc1)(c1ccccc1)c1ccccc1
inactive: [1] | [2] | [14] | [3] | [4] | [5]

CC1=NS(=O)(=O)c2cc(Cl)ccc2N1
not listed: [1] | [2] | [6] | [7] | [13]
inactive: all other assays above

NCCCC[C@H](N[C@@H](CCc1ccccc1)C(=O)O)C(=O)N1CCC[C@H]1C(=O)O
not listed: [5] | [6] | [7] | [14] | [15] | [16] | [17] | [18]
inactive: all other assays above

O=C(O)CCSCCC(=O)O
not listed: [2] | [15]
inactive: all other assays above

COCCOC[C@H](CC1(C(=O)NC2CCC(C(=O)O)CC2)CCCC1)C(=O)Oc1ccc2c(c1)CCC2 (stereo partly specified)
not listed: [9] | [14]
inactive: all other assays above

C[N+]1(C)[C@@H]2CC(OC(=O)[C@H](CO)c3ccccc3)C[C@H]1[C@@H]1O[C@@H]12 (stereo partly specified)
not listed: [6]
inactive: all other assays above

CN(C)CCCCCCN(C)C
inactive: [2] | [14] | [3] | [4] | [5]

CCOC(=O)C(=O)CCCCCCl
inactive: [1] | [2] | [14] | [3] | [4] | [5]

Nc1c2c(nc3c1CCC3)CCCC2
not listed: [5] | [6] | [10]
inactive: all other assays above

C1CCC2=NCCCN2CC1
not listed: [1] | [12] | [14] | [15] | [16] | [17] | [18]
inactive: all other assays above

COCCOCC(OC)OC
inactive: [1] | [2] | [14] | [3] | [4] | [5]

COC(=O)Nc1ccc(Cl)c(Cl)c1
active: [6] 60.8 µM | [10] 60.8 µM
not listed: [15] | [16] | [17] | [18]
inactive: all other assays above

CCCCc1nc(Cl)c(CO)n1Cc1ccc(-c2ccccc2-c2nn[nH]n2)cc1
active: [12] 23.9 µM
inactive: [13] | [8] | Aromatase (Homo sapiens) | [9] | [10] | [11] | [1] | [2] | [3] | [5]

CC1=NN(c2cc(S(=O)(=O)O)ccc2Cl)C(=O)C1N=Nc1ccccc1 (stereo unspecified)
not listed: [5] | [8] | [9] | [10] | [11] | [14]
inactive: all other assays above
